“And” between values parts separate entries of the source, which are not always exact repeats. Identical values can stand only once. Records with an inconclusive call do not appear. Some structures have more than one record in an assay (separate samples or runs), and their calls can disagree. The source made the active and inactive calls. Rule for the calls: active = hit-call score of the fitted dose curve at least 0.9, where 1 is the maximum; inconclusive = response in the unintended direction; inactive = score below 0.9.
How the values were obtained:
[1] = target: rat Thyrotropin Releasing Hormone Receptor (TRH), Trhr (gene 25570) (UniProt Q01717); test: NVS_GPCR_rTRH: NovaScreen (NVS) G Protein-Coupled Receptor Assay for rat Thyrotropin Releasing Hormone Receptor (TRH) (AID 2283329);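 note: hit means lower bound tracer signal versus DMSO baseline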
Chain of rat Thyrotropin Releasing Hormone Receptor (TRH), Trhr (gene 25570) (Q01717 whole entry, looked up): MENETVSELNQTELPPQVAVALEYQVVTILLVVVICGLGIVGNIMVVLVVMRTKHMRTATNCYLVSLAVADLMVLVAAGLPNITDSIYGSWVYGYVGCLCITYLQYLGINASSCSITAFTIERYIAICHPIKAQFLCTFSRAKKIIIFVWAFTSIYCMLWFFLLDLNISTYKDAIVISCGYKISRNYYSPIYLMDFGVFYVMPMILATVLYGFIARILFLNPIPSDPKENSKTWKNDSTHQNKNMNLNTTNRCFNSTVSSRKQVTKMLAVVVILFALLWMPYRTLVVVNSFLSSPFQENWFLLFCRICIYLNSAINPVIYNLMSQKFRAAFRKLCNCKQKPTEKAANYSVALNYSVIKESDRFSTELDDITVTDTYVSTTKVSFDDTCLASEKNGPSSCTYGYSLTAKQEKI
Method in brief: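 Test compounds are screened at 25 uM in duplicate against radioligand binding in rat forebrain membranes, with active pairs followed up over a concentration range. Detection uses filter-based radiodetection after a 4 h exposure.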

[2] = target: Estrogen receptor (Homo sapiens) (UniProt P03372); test: OT_ER_ERaERa_1440: Odyssey Thera (OT) 24-hour HEK293T Protein-Complementation Assay for Estrogen Receptor-alpha/-alpha Homodimer (AID 2283349);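 note: hits raise fluorescence above DMSO for agonists and antagonists alike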
Chain of Estrogen receptor (Homo sapiens) (P03372 whole entry, looked up, the tested form may be a part): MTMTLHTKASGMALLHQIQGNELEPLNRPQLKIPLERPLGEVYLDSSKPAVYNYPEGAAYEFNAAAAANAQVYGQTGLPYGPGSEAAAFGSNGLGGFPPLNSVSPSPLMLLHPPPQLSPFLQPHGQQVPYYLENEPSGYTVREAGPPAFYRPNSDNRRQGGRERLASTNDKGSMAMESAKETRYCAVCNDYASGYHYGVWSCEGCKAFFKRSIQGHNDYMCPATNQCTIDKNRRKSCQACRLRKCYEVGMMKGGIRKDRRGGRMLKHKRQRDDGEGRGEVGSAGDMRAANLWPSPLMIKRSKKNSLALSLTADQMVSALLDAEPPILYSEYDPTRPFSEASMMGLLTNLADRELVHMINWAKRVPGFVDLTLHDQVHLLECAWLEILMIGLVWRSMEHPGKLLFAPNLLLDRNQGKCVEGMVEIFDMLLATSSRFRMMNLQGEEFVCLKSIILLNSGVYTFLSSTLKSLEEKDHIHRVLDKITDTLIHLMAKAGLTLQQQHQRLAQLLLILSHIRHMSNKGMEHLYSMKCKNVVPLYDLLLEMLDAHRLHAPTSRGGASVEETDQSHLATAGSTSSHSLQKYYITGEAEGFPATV
Method in brief: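 HEK293T cells stably expressing the human ER alpha ligand-binding domain (aa 310-547) as a homodimer PCA were dosed for 24 hours. Fluorescence intensity was read by laser scanning cytometry, and gain of signal was fitted relative to DMSO vehicle.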

[3] = target: Estrogen receptor (Homo sapiens) (UniProt P03372); test: OT_ER_ERaERa_0480: Odyssey Thera (OT) 8-hour HEK293T Protein-Complementation Assay for Estrogen Receptor-alpha/-alpha Homodimer (AID 2283351);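 note: rise in fluorescence from reassembled reporter fragments on ERα LBD homodimer in nucleus or whole cell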
Method in brief: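 HEK293T cells stably expressing the human ERα ligand-binding domain (aa 310-547) as a homodimer PCA were dosed with compound for 8 h. Gain of fluorescence intensity versus DMSO vehicle was read by laser scanning cytometry.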

[4] = target: Androgen Receptor/SRC-1 Co-activator, AR (gene 367) (UniProt P10275); test: OT_AR_ARSRC1_0960: Odyssey Thera (OT) 16-hour HEK293T Protein-Complementation Assay for Androgen Receptor/SRC-1 Co-activator (AID 2283353);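 note: actives raise the signal above DMSO so potency reflects increased AR and SRC-1 complex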
Method in brief: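 HEK293T cells stably expressing AR and SRC-1 fused to split Venus YFP fragments via (Gly4Ser)2 linkers were dosed for 16 h. Nuclear/cytoplasmic fluorescence ratio at 488 nm, ≥400 cells per image, fitted for gain of signal versus DMSO.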

[5] = target: Androgen Receptor/SRC-1 Co-activator, AR (gene 367) (UniProt P10275); test: OT_AR_ARSRC1_0480: Odyssey Thera (OT) 8-hour HEK293T Protein-Complementation Assay for Androgen Receptor/SRC-1 Co-activator (AID 2283354);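 note: hits raise the complementation signal above DMSO so AC50 marks enhancers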
Method in brief: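 HEK293T cells stably expressing AR and SRC-1 fused to Venus YFP fragments, imaged 8 h after dosing. Complementation fluorescence scored as nuclear/cytoplasmic ratio at 488 nm in at least 400 cells per image; gain fitted versus DMSO.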

[6] = target: human Peripheral-type Benzodiazepine Receptor (PBR), TSPO (gene 706) (UniProt P30536); test: NVS_MP_hPBR: NovaScreen (NVS) Membrane Protein Assay for human Peripheral-type Benzodiazepine Receptor (PBR) (AID 2283331);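 note: hits reduce radioligand binding relative to DMSO baseline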
Chain of human Peripheral-type Benzodiazepine Receptor (PBR), TSPO (gene 706) (P30536 whole entry, looked up): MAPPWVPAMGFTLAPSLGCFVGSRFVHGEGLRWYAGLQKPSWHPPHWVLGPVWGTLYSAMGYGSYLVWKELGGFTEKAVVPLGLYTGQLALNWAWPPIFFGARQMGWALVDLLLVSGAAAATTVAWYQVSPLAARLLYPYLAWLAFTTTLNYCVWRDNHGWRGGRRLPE
Method in brief: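 Radioligand displacement on human colonic cell membranes, 1 h incubation; bound radioactivity by filtration and scintillation counting. Primary screen in duplicate at 25 uM single concentration, actives followed up in concentration series; loss of binding versus DMSO.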

[7] = target: rat Peripheral-type Benzodiazepine Receptor (PBR), Tspo (gene 24230) (UniProt P16257); test: NVS_MP_rPBR: NovaScreen (NVS) Membrane Protein Assay for rat Peripheral-type Benzodiazepine Receptor (PBR) (AID 2283335)
Chain of rat Peripheral-type Benzodiazepine Receptor (PBR), Tspo (gene 24230) (P16257 whole entry, looked up): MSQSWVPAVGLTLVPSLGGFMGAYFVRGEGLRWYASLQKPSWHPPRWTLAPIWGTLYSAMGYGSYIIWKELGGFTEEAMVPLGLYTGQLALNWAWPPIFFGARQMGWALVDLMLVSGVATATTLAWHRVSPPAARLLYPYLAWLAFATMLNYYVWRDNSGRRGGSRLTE
Method in brief: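 Radioligand displacement, rat kidney membrane prep, 1 h exposure, filter-based scintillation read; DMSO baseline, loss-of-signal scored. Primary screen at 25 uM in duplicate, actives followed up in concentration series.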

[8] = target: Estrogen receptor (Homo sapiens) (UniProt P03372); test: NVS_NR_hER: NovaScreen (NVS) Nuclear Receptor Binding Assay for human Estrogen Receptor (ER) (AID 2283348)
Method in brief: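 Radioligand competitive displacement binding to estrogen receptor from MCF7 extract, cell-free; 18 h after dosing, scintillation read-out. Primary screen in duplicate at 25 uM; actives followed up in concentration series; loss of signal vs DMSO.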

[9] = target: T1, Estrogen receptor (Homo sapiens) + Estrogen receptor beta (Homo sapiens) (UniProt P03372+Q92731); test: OT_ER_ERaERb_0480: Odyssey Thera (OT) 8-hour HEK293T Protein-Complementation Assay for Estrogen Receptor-alpha/-beta Heterodimer (AID 2283352)
T1 sequence (P03372 whole entry, looked up): as the sequence (P03372 whole entry, looked up, the tested form may be a part) above
T1 sequence (Q92731 whole entry, looked up): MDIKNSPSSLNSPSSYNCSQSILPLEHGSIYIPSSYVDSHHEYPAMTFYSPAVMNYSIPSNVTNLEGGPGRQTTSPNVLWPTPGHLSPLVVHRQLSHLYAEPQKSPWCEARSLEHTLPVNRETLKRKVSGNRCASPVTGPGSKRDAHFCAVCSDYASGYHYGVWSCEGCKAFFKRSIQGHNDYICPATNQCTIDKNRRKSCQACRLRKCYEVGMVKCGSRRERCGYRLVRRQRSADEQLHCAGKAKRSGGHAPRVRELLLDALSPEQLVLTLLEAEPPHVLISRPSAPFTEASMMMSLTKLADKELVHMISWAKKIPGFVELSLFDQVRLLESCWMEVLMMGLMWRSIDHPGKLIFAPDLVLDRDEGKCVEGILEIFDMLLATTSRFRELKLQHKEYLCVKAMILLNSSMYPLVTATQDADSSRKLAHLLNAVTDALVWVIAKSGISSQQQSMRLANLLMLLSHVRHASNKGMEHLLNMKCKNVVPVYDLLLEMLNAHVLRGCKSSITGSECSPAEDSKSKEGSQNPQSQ
Method in brief: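 Compound added to HEK293T cells carrying split-reporter-tagged ER-alpha and ER-beta LBDs, incubated 8 hours, then imaged by laser scanning cytometer. Signal rise in nucleus, or nucleus and cytoplasm, over vehicle was fitted in the positive direction.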

[10] = target: T1, Estrogen receptor (Homo sapiens) + Estrogen receptor beta (Homo sapiens); test: OT_ER_ERaERb_1440: Odyssey Thera (OT) 24-hour HEK293T Protein-Complementation Assay for Estrogen Receptor-alpha/-beta Homodimer (AID 2283356);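 note: heteromer of ER alpha and ER beta binding domains; hits raise reporter fluorescence and both agonists and antagonists give an increase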
Method in brief: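 Stable HEK293T PCA line, ERα LBD 310-547 + ERβ LBD 263-489 fused to reporter fragments; 24 h treatment; fluorescence read by laser scanning cytometry; positive fitting direction relative to DMSO.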

[11] = target: human Opioid Receptor Mu (Opiate Mu), OPRM1 (gene 4988) (UniProt P35372); test: NVS_GPCR_hOpiate_mu: NovaScreen (NVS) G Protein-Coupled Receptor Assay for human Opioid Receptor Mu (Opiate Mu) (AID 2283290);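 note: hits lower bound tracer signal versus DMSO meaning displacement of the ligand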
Method in brief: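 Here, radioligand binding to CHO-extracted receptor was measured after 2.5 h using filter-based scintillation detection. Initial single-concentration screening used 25 uM in duplicate with plate controls; confirmed actives went to concentration-response testing.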

[12] = target: bovine Estrogen Receptor (ER), ESR1 (gene 407238) (UniProt P49884); test: NVS_NR_bER: NovaScreen (NVS) Nuclear Receptor Binding Assay for bovine Estrogen Receptor (ER) (AID 2283345);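 note: actives lower the bound radioligand count which means they displace the ER ligand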
Chain of bovine Estrogen Receptor (ER), ESR1 (gene 407238) (P49884 whole entry, looked up): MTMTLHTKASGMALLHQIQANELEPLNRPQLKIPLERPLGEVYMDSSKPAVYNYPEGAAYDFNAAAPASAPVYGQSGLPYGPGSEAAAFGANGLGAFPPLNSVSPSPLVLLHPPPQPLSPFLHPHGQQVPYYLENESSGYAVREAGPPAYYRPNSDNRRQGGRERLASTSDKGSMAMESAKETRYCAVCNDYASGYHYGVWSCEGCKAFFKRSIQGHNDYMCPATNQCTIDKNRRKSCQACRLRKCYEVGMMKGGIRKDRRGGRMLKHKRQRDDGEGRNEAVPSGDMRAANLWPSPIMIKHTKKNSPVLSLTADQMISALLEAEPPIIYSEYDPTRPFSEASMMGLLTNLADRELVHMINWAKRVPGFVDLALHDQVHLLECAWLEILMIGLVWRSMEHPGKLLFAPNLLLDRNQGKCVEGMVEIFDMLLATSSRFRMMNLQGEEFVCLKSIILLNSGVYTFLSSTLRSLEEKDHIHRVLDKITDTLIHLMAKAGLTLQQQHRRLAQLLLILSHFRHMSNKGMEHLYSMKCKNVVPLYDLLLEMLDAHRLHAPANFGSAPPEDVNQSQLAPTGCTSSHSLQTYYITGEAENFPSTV
Method in brief: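 Bovine uterine membranes; tritiated or iodinated radioligand; competitive displacement; 18 h; scintillation read; DMSO negative control; 25 uM duplicates, then concentration series for actives.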

[13] = target: chimpanzee Androgen Receptor (AR), AR (gene 747460) (UniProt O97775); test: NVS_NR_cAR: NovaScreen (NVS) Nuclear Receptor Binding Assay for chimpanzee Androgen Receptor (AR) (AID 2283346);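 note: radioligand displacement from AR measured by scintillation counting in a cell-free assay; a loss of bound radioligand signal versus DMSO counts as binding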
Chain of chimpanzee Androgen Receptor (AR), AR (gene 747460) (O97775 whole entry, looked up): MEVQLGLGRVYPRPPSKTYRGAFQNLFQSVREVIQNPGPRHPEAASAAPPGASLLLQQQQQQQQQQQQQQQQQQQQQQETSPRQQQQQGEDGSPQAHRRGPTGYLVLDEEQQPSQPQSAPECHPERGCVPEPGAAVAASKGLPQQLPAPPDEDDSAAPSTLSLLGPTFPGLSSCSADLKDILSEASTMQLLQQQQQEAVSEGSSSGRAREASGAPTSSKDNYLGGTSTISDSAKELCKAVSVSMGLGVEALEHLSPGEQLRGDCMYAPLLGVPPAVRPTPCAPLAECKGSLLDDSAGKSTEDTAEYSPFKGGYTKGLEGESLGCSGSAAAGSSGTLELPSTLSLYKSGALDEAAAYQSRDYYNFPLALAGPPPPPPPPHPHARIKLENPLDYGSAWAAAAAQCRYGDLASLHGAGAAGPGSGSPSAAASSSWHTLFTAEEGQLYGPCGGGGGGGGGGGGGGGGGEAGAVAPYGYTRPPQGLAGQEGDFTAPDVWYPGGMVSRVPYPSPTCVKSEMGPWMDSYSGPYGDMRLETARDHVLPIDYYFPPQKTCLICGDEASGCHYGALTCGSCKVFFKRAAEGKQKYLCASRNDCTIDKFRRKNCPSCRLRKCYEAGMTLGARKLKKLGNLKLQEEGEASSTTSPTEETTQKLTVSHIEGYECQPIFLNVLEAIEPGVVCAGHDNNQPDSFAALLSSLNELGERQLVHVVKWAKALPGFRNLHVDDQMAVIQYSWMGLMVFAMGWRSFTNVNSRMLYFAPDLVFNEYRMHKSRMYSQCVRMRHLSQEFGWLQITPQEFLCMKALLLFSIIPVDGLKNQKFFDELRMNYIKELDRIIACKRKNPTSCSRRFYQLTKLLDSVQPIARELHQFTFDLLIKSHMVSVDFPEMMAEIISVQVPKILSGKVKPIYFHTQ
Method in brief: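 Radioligand binding to chimpanzee AR expressed in Sf9/Sf21 cells, cell-free, measured 72 h after dosing by lysate-based scintillation counting. Loss of signal vs DMSO; initial duplicate screen at 25 uM, actives retested in concentration series.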

[14] = target: Estrogen receptor beta (Homo sapiens) (UniProt Q92731); test: OT_ER_ERbERb_0480: Odyssey Thera (OT) 8-hour HEK293T Protein-Complementation Assay for Estrogen Receptor-beta/-beta Homodimer (AID 2283357);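 note: active means signal gain over DMSO baseline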
Chain of Estrogen receptor beta (Homo sapiens) (Q92731 whole entry, looked up, the tested form may be a part): as the sequence (Q92731 whole entry, looked up) above
Method in brief: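 Fluorescence intensity, nuclear for agonists and nuclear plus cytoplasmic for antagonists, was quantified by laser scanning cytometry versus vehicle after 8 h treatment. The cells were HEK293T stably carrying ER beta LBD fragment-complementation partners.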

[15] = target: human Peroxisome Proliferator-activated Receptor alpha (PPARa), PPARA (gene 5465) (UniProt Q07869); test: NVS_NR_hPPARa: NovaScreen (NVS) Nuclear Receptor Binding Assay for human Peroxisome Proliferator-activated Receptor alpha (PPARa) (AID 2283359);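 note: activity means loss of TR-FRET signal versus DMSO baseline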
Chain of human Peroxisome Proliferator-activated Receptor alpha (PPARa), PPARA (gene 5465) (Q07869 whole entry, looked up): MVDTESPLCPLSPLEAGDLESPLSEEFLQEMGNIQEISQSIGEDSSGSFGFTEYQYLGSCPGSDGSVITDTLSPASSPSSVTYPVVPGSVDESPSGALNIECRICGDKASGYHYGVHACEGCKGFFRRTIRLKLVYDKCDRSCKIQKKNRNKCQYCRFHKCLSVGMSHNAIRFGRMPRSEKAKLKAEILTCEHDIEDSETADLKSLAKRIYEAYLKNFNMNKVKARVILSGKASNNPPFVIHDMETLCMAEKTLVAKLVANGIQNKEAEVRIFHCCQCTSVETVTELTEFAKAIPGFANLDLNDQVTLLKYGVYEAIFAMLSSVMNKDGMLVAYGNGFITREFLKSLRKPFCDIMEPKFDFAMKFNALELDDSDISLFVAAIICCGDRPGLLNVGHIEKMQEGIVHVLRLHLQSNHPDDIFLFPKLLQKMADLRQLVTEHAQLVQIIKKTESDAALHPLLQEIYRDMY
Method in brief: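 Cell-free TR-FRET binding assay with extracted PPARα protein, read 1 h after dosing. Primary screen in duplicate at 25 uM, with actives retested in concentration series. Loss of signal versus DMSO.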

[16] = target: Retinoic acid receptor alpha (Homo sapiens) (UniProt P10276); test: NVS_NR_hRAR_Antagonist: NovaScreen (NVS) Nuclear Receptor Binding Assay for human Retinoic Acid Alpha Receptor Antagonism (RAR) (AID 2283358)
Method in brief: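 Cell-free TR-FRET binding assay with extracted human RARalpha in antagonist mode, read 2 h after dosing. Loss of signal was fitted relative to DMSO; the primary screen used 25 uM in duplicate, with concentration series on follow-up.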

[17] = target: Sodium channel protein type 1 subunit alpha (Rattus norvegicus) (UniProt P04774); test: NVS_IC_rNaCh_site2: NovaScreen (NVS) Ion Channel Assay for rat Sodium Channel, Site 2 (NaCh) (AID 2283322);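 note: hit means loss of radioligand binding signal relative to DMSO so AC50 marks displacement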
Method in brief: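 Membranes: rat forebrain. Format: competitive radioligand displacement, filter separation, scintillation readout, 1 h exposure. Primary screen in duplicate at 25 uM; actives retested in concentration series.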

Measured: AC50

CCCCCCCCCCOS(=O)(=O)O
inactive: [1] | [2] | [3]

CCCCC/C=C\CCC=O
inactive: [1] | [2] | [4] | [5]

O=C(Nc1ccccc1SSc1ccccc1NC(=O)c1ccccc1)c1ccccc1
active: [6] 6.22 µM
inactive: [7] | [8]

CC(C)C1=CC2=CC[C@@H]3[C@](C)(CCC[C@@]3(C)C(=O)O)[C@H]2CC1
active: [2] 12 µM
inactive: [1] | [8]

CO[Si](OC)(OC)c1ccccc1
inactive: [1] | [2] | [9] | [10]

CCCCC/C=C\C/C=C\CCCCCCCC(=O)OC
inactive: [12] | [8] | [2] | [9] | [10] | [14] | [15]
active: [11] 16.9 µM | [6] 8.31 µM and 6.11 µM | [7] 9.68 µM and 8.87 µM | [13] 4.2 µM and 11.5 µM | [8] 6.14 µM

Cc1ccc(N/N=c2\c(=O)cc/c(=N/Nc3ccc(S(=O)(=O)O)cc3)c2=O)c(C)c1
active: [6] 7.15 µM | [7] 5.26 µM | [13] 25 µM
inactive: [2] | [9] | [10] | [14]

CCCCCCCC[N+](C)(CCCCCCCC)CCCCCCCC
inactive: [2] | [9]
active: [6] 3.77 µM | [15] 6.9 µM

C=C1C2CCC(C2)C1(C)C (configuration not stated)
inactive: [1] | [2] | [9] | [10]

CCCCCCCC/C=C\CCCCCCCC(=O)OCCO
active: [15] 12.5 µM
inactive: [1] | [2] | [10] | [14] | [16]

COCc1c(C(C)C)nc(C(C)C)c(/C=C/[C@@H](O)C[C@@H](O)CC(=O)O)c1-c1ccc(F)cc1
active: [17] 1.81 µM

CC(C)(C)c1ccc(N)cc1
inactive: [1] | [2] | [3] | [9] | [10] | [14]

Cc1ccc(C(C)c2ccc(C)c(C)c2)cc1C
active: [2] 84.6 µM | [9] 58 µM | [10] 83.6 µM | [14] 68.1 µM
inactive: [1]

CC=C1CC2C=CC1C2 (configuration not stated)
inactive: [1] | [2] | [3] | [9] | [10] | [14]

CCN(CCC#N)c1ccc(N=Nc2c(Cl)cc([N+](=O)[O-])cc2Cl)cc1
inactive: [1] | [2]
active: [13] 16.1 µM | [16] 6.24 µM

CC(C)c1ccc2c(C(C)C)cc(C(C)C)c(S(=O)(=O)O)c2c1
inactive: [7] | [8] | [2] | [3] | [4] | [5]
active: [16] 12.9 µM | [15] 7.37 µM

C1=Cc2ccccc2C1
active: [6] 15.2 µM
inactive: [2] | [3]

COC(=O)c1c(C)cc(O)c(C)c1O
inactive: [1] | [2]
active: [13] 13.6 µM | [9] 50.4 µM | [10] 61.8 µM | [14] 55.5 µM

CCOC(=O)Cc1cccc2ccccc12
inactive: [1] | [2] | [10] | [14]
active: [9] 61.7 µM

CCOc1nc(F)cc2nc(S(=O)(=O)Nc3c(Cl)cccc3C(=O)OC)nn12
active: [6] 1.63 µM

CC/C=C\C/C=C\C/C=C\CCCCCCCC(=O)O
active: [6] 11.6 µM | [8] 25 µM
inactive: [1] | [2] | [3] | [9] | [10] | [14] | [15]

CCCCCc1ccc(Cl)cc1
inactive: [1] | [2] | [3]

CCCCCCCCCCCCCOP(=O)(O)O
active: [6] 18.4 µM
inactive: [12] | [8] | [2] | [9] | [10] | [14] | [16] | [15]

c1c[nH]cn1
inactive: [1] | [2] | [3] | [9] | [10]

C/C=C\C/C=C/CCCCCCCCOC(C)=O
inactive: [8]
active: [6] 16.3 µM | [7] 17.2 µM

O=S(=O)(O)c1ccccc1C=Cc1ccc(-c2ccc(C=Cc3ccccc3S(=O)(=O)O)cc2)cc1
inactive: [12] | [8] | [3] | [9] | [10]
active: [6] 0.6 µM | [7] 2.43 µM | [14] 65.5 µM

CC(=O)OC(C)C
inactive: [1] | [12] | [8] | [2] | [3] | [10] | [14]

NC(=O)c1ccccc1O
inactive: [1] | [2] | [3] | [10] | [14]

CCO[Si](C)(OCC)OCC
inactive: [1] | [2] | [10] | [14]

CCOC(=O)[C@H](C)O
inactive: [17]

CN(C)c1ccc(C(=N)c2ccc(N(C)C)cc2)cc1
inactive: [1] | [8] | [9] | [14]
active: [6] 2.62 µM | [7] 11.6 µM | [2] 33.4 µM | [10] 18.4 µM

— PubChem BioAssay (EPA / NIEHS)
